This note sets out measurements from PubChem BioAssay (NCI).

Assay in all cases: NCI-60 one-dose screen, 48 h (100 = growth as untreated, 0 = no growth, -100 = all killed)
What all share (conditions): 10 µM unless noted

The subject of assay [1] is NCI-H23 lung.
In assay [2] the test system is NCI-H226 lung.
The test system of assay [3] is NCI-H322M lung.
Assay [4] deals with HOP-62 NSCLC.
The test system of assay [5] is NCI-H460 lung.
For assay [6], the system named is HOP-92 NSCLC.
Assay [7] relates to NCI-H522 lung.
The subject of assay [8] is A549/ATCC NSCLC.
Assay [9] has as its system 786-0 renal.
In assay [10] the test system is COLO 205 colon.

About 83,000 compounds went through this panel and 20% of them were active in at least one assay; those are over-represented in the sample as a whole.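 Step 1: grow cells in 96-well plates. Step 2: add test compound at a single concentration. Step 3: incubate 48 h. Step 4: record percent growth.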 Values without a mark were called inactive. The source made the active and inactive calls. The calls were made as follows: active = growth percent below 10; inactive = the rest.

Take `O=C1/C(=C/c2cn(-c3ccccc3)nc2-c2ccccc2)SC(=S)N1CCc1ccccc1`: the growth in assay [1] was 102%; in assay [2] it was 99.4%; in assay [3], 113%; in assay [4], 94%; in assay [5], 102%; in assay [6], 122%. Also, the growth in [7] was 93.5%; in [8], 111%; in assay [9] it was 106%; in assay [10] it was 116%.

`COc1cc(-c2ccc3c(c2)NC(=O)/C3=C\c2ccc[nH]2)ccc1O`: the growth is 12.1% in [1]; 39.6% in [2]; 30.3% in [3]; 27.8% in assay [4]; 7.55% (active) in assay [5]; 57.8% in [6]. Further, the growth in assay [7] was 6.78% (active); in [8] it was 20.7%; in assay [9], 14.8%; in assay [10] it was 25.2%.

As for `CN(C)C(=S)N=Nc1c(O)[nH]c2ccccc12`, the growth in [1] was 28.2%; in [2] it was 4.04% (active); in assay [3] it was 24.6%; in assay [4], 10.9%; in assay [5] it was -4.55% (active); in [6], -6.97% (active). Also, the growth was 27.4% in [7], -10.6% (active) in [8], 8.93% (active) in assay [9] and 19.7% in assay [10].

Turning to `O=C1Nc2cc(-c3ccc(O)cc3)ccc2/C1=C/c1ccc[nH]1`, the growth in [1] is -16% (active); in assay [2], 3.63% (active); in [3] it was 6.56% (active); in [4], 24.4%; in [5] it was 2.66% (active); in [6], 10.8%. For the same compound, the growth in assay [7] is 1.89% (active); in assay [8], 9.14% (active); in assay [9] it was 10.9%; in assay [10] it was 13.7%.

Turning to `FC(F)(F)Oc1ccc2nc3nc4ccc[nH]c4cc3c2c1`, the growth was 64.7% in assay [1]; 57.2% in [2]; 71.6% in assay [3]; 58.4% in [4]; 46.2% in assay [5]; 84.7% in [6]. Further, the growth in [7] is 75.3%; in assay [8], 64.5%; in [9], 46.4%; in assay [10] it was 95.4%.

For the compound `NC(=NC1C2CC3CC(C2)CC1C3)Nc1ccc(I)cc1` (stereo not given), the growth in [1] is 15.4%; in [2], 84.7%; in [3] it was 15.7%; in [4], 12.9%; in assay [5] it was 55.2%; in assay [6], 31.1%. Besides, the growth in assay [7] was 42.4%; in assay [8], 26.1%; in assay [9], 61%; in assay [10], -70.3% (active).

For the compound `NC(=O)c1cc(Cl)ccc1NC(=O)/C=C/c1ccccc1`, the growth in assay [1] was 60.3%; in assay [2], 63.6%; in assay [3], 45.1%; in [4], 84.9%; in assay [5], 12.1%; in assay [6], 58.7%. For the same compound, the growth in [7] was 4.73% (active); in assay [8], 17.8%; in assay [9], 56.8%; in assay [10], -43.3% (active).

Turning to `CCc1nnc(CNc2ccc(Cl)cc2)o1`, the growth is 105% in assay [1]; 93.2% in [2]; 92% in assay [3]; 111% in [4]; 100% in [5]; 102% in assay [6]. Moreover, the growth was 89.9% in assay [7], 94.4% in [8], 97.4% in assay [9] and 106% in [10].

`COc1ccc2c(c1)C(=O)/C(=C/c1cccnc1)CC2`: the growth in assay [1] is 90.9%; in [2], 107%; in [3], 106%; in assay [4], 97.5%; in assay [5], 105%; in assay [6] it was 94.7%. For the same compound, the growth in [7] is 73.2%; in assay [8], 101%; in assay [9] it was 94.6%; in [10], 105%.

Take `CSc1nc(NCc2ccccc2)c(C#N)c(-c2cccc([N+](=O)[O-])c2)n1`: the growth was 93.7% in [1]; 94.5% in assay [2]; 95.7% in [3]; 89.2% in assay [4]; 97% in assay [5]; 77.7% in assay [6]. Also, the growth was 85.4% in assay [7], 88.4% in [8], 96.6% in [9] and 110% in assay [10].

As for `Cc1cc(N2CCN(c3ccnc4cc(Cl)ccc34)CC2)nc(N2CCOCC2)n1`, the growth in assay [1] was 84.4%; in assay [2] it was 88.6%; in assay [3], 95.3%; in assay [4], 91.9%; in assay [5] it was 96.7%; in assay [6] it was 66.2%. Further, the growth in [7] is 85.3%; in assay [8] it was 89.4%; in assay [9] it was 97.8%; in [10], 73%.

As for `Clc1ccc2c(NCCNc3nc(N4CCOCC4)nc4ccccc34)ccnc2c1`, the growth in [1] was 44%; in assay [2] it was -22.5% (active); in [3], 15.9%; in [4], -37.1% (active); in [5], -29.3% (active); in assay [6], -41.6% (active). Also, the growth was -70.6% (active) in [7], 5.31% (active) in assay [8], -39.9% (active) in [9] and -67.5% (active) in assay [10].

For the compound `O=C1/C(=C/c2ccc3c(c2)OCO3)SC(=S)N1CCc1ccc(O)cc1`, the growth in assay [1] is 94.1%; in [2], 102%; in [3] it was 97.3%; in [4], 102%; in assay [5], 102%; in assay [6], 72%. Also, the growth in [7] was 48.2%; in [8], 93.5%; in assay [9], 75.2%; in [10], 116%.
